# D3 ag: qHTS of D3 Dopamine Receptor Agonist: qHTS; hit rate 0.58% among 410,000; D3R DiscoveRx beta-arrestin cells, luminescence, 90 min; AID 652048, 2013; D(3) dopamine receptor (Homo sapiens), P35462; max activation, %; in the data active = max activation above about 30%; also: 0% is about no effect
# Target sequence (P35462 whole entry, looked up): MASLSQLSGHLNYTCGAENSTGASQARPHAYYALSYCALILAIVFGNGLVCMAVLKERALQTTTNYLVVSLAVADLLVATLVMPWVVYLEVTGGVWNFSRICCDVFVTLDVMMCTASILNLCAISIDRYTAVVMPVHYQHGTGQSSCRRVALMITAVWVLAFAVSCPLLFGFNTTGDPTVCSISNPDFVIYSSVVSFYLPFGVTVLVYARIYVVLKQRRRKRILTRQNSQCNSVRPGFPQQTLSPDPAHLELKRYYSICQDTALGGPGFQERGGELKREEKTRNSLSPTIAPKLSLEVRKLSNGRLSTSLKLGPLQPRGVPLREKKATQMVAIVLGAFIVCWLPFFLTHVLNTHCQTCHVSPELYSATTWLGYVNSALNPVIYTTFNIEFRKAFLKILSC
#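 Agonist-mode cell screen: cells plated at 1500/well and incubated overnight at 37 °C, then exposed to library compounds for 90 min at 37 °C. Detection reagent was added for 30–60 min at room temperature, and luminescence was read.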
# IDH1 R132H inh: qHTS for Inhibitors of mutant isocitrate dehydrogenase 1 (IDH1): qHTS. Isocitrate dehydrogenase [NADP] cytoplasmic (Homo sapiens), O75874. IDH1-R132H enzyme, NADPH consumption, diaphorase/resazurin fluorescence. Potency, µM (top dose mostly 76.6 µM), inactives show at the top dose activity change, negative = inhibition, actives largely listed as inhibitors. hit rate 0.093% among 390,000; also: potency is read from the fitted curve at half-maximal effect; % is scaled to controls: 0 for no effect and ±100 for the full control effect; nearly all actives have a fitted effect of over 65% in size
#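 IDH1-R132H (0.5 ug/mL dispensed) in pH 7.5 Tris buffer was preincubated 30 min with compound, then given a substrate mix of 0.016 mM NADPH and 2 mM alpha-KG for 80 min at room temperature; remaining NADPH was read by diaphorase/resazurin fluorescence.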
# DRD3 antagonist: qHTS of D3 Dopamine Receptor Antagonist: qHTS. D(3) dopamine receptor (Homo sapiens), P35462. D3R cells, DiscoveRx beta-arrestin luminescence, antagonist mode; active compounds read low. max response, negative = inhibition, %. hit rate 2.5% among 360,000; in the data active = max response below about -50%; inconclusive = no clear call, values can overlap the other calls; also: % is scaled to controls: 0 for no effect and ±100 for the full control effect
#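 Cells expressing the human receptor were seeded at 1500 cells/well, incubated overnight at 37 degrees C in 5% CO2, then exposed to library compounds with dopamine controls for 90 minutes at 37 degrees C before luminescent detection.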
# a7 integrin act: qHTS for Activators of Integrin-Mediated Alleviation for Muscular Dystrophy; hit rate 0.064% among 350,000; alpha7betagal myoblasts, beta-gal FDG fluorescence, 48 h; AID 624291, 2012; Potency, µM (series often up to 38.3 µM), for inactives: top-dose activation, most hits filed as activators;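 also: potency is read from the fitted curve at half-maximal effect; 100% = response of the positive control SU9516; nearly all actives have a fitted effect of over 60% in size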
#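 alpha7betagal+/- myoblasts (passage 13, 250/well) treated 48 h at 37C with compounds at 1:260 dilution of DMSO stock. Lysed, then beta-galactosidase activity read as FDG fluorescence (ex 480/em 540) after 30 min, with pre-read for autofluorescence.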
# B2AR arrestin: qHTS assay of beta-arrestin-biased ligands of beta2-adrenergic receptor; Beta-2 adrenergic receptor (Homo sapiens), P07550; Potency, µM (series often up to 46.1 µM), for the others: top-dose activation, most hits filed as activators; beta-arrestin recruitment to beta2AR, cell-based reporter; hit rate 0.02% among 330,000;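 also: potency is read from the fitted curve at half-maximal effect; 0% = DMSO controls and full agonism = EC100 isoproterenol or metaproterenol; nearly all actives have a fitted effect of over 65% in size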
# The depositor's hits bear a star; ? = inconclusive; · = not tested or not shown; [ ] = another dose, or the depositor's remark. Shown are actives, neighbours in structure and some others; about 2.9% of the full set was active somewhere. Unless noted, calls follow the shape of the dose curve; as a rule, active = well fitted curve in the direction sought with a large enough effect; inconclusive = small, poorly fitted or top-dose-only effect, or another doubt; inactive = no such curve, though single readings can be large; an effect the other way counts as inactive or inconclusive.
SMILES,D3 ag,IDH1 R132H inh,DRD3 antagonist,a7 integrin act,B2AR arrestin
CCOc1cccc(/C(O)=C2/C(=O)C(=O)N(CCOC)C2c2ccco2)c1 (configuration not stated),-1,-1%,-55*,-8%,0%
CCC(C)C(=O)Nc1nc(C)c(-c2csc(Nc3cc(OC)ccc3OC)n2)s1 (configuration not stated),3,0%,31,-2%,0%
CN(CCNC(=O)c1ccc(/C=N/O)nc1)Cc1ccccc1,-31,8%,-76*,21%,-1%
COc1ccc(OC)c(-c2cc(C(=O)Nc3c(C)nn(Cc4ccc(Cl)cc4)c3C)no2)c1,41*,4%,16,-12%[7.66 µM],0%
COc1ccc(/C=C2\SC(N)=NC2=O)cc1,1,-4%,25,-8%,0%
CCOC(=O)c1c(NC(C)=O)c2c3c(sc2n1Cc1nc(-c2ccccc2Cl)oc1C)CCCC3,2,·,·,·,·
Cc1ccc(CN(Cc2ccco2)C(=O)COc2ccc(Cl)cc2)o1,7,-13%,·,·,·
Cc1ccc(C(=O)CSC2=C(C#N)C(c3ccco3)C3=C(CC(C)(C)CC3=O)N2)cc1 (configuration not stated),-1,1%,-59*,17%,0%
Cc1c(Cl)cccc1NC(=O)CSc1nc(=O)n(CCN2CCOCC2)c2c1CCC2,-10,2%,·,·,·
CN1C(=O)C2(CCCCC2)C1c1ccccc1 (configuration not stated),-15,2%[38.3 µM],-76*,4%,-1%
O=C(NCCCN1CCN(c2ccc(F)cc2)CC1)c1cc2c(Cl)nc3ccccc3c2s1,-8,1%,·,·,·
COc1cc(C(C)=O)ccc1OCCN1CCC(Cc2ccccc2)CC1,-22,-2%,-77*,-24%,-1%
CNc1ncnc2c1ncn2[C@H]1CN(CCOC)C[C@@H](CO)O1,5,·,-56*,·,·
CCN(CC)C(=O)c1sc2c(c1C)c(=O)n(-c1ccccc1)c(=O)n2Cc1cc(=O)n2ccccc2n1,5,-8%,·,·,·
Cc1ccc(N=C2C(=O)Nc3ccccc32)cc1C,-6,11%,5,10%,0%
CCCCNC(=O)C1CCN(c2nc3ccccc3nc2C(F)(F)F)CC1,-6,-5%,·,·,·
Nc1nc(NC(=O)c2cccc(S(=O)(=O)N3CCCCCC3)c2)nc(-c2ccccc2)n1,34*,0%,-18,8%,0%
Cc1cccc(N2C(S)=C(C#N)C(=O)NC2c2ccco2)c1 (configuration not stated),10,?,0,-11%,0%
O=C(O)c1ccc2c(c1)C(=O)N([C@]1(C(=O)O)C[C@H]1c1ccccc1)C2=O,·,·,·,·,0%
CO[C@H]1C=CO[C@@]2(C)Oc3c(C)c(O)c4c(O)c(c5c(c4c3C2=O)=NC2(CCN(CC(C)C)CC2)N=5)NC(=O)/C(C)=C\C=C/[C@H](C)[C@H](O)[C@@H](C)[C@@H](O)[C@@H](C)[C@H](OC(C)=O)[C@@H]1C,8,·,·,·,·
COCCNC(=O)CSc1nc(-c2ccccc2C)nc2c1c(=O)n(C)c(=O)n2C,9,-1%,·,·,·
O=C(CCc1ccc(O)c(O)c1)N/N=C/c1ccc2c(c1)OCO2,76*,-5%,-7,-36%,0%
O=C(CSc1nc2ccccc2c(=O)n1-c1ccc(F)cc1)Nc1cc(S(=O)(=O)N2CCOCC2)ccc1Cl,-7,0%,2,-1%,16µM*
CC(C)(C)NCC(O)CSc1nc(-c2ccc(C(N)=O)s2)cs1 (configuration not stated),2,·,·,·,·
CCC1Nc2ncnc(N3CCOCC3)c2N(Cc2ccccc2)C1=O (configuration not stated),-19,8%,-5,14%,0%
SMILES,D3 ag,IDH1 R132H inh,DRD3 antagonist,a7 integrin act,B2AR arrestin
CCCCc1ccc(NC(=S)Nc2ccc(Nc3ccc(OC)cc3)cc2)cc1,-5,4%,-80*,-32%,0%
CCOc1ccccc1N1CCN(Cc2cn[nH]c2-c2ccc(F)cc2)CC1,-17,-1%,-84*,-13%,-1%
CC1(C(=O)NCc2ccccc2)Cc2c(-c3ccc(C(N)=O)cc3)ccnc2O1 (configuration not stated),58*,·,?,·,·
Cc1[nH]n2c(=O)c(C#N)c(-c3ccccc3)nc2c1-c1ccccc1,0,-10%,-60*,4%,0%
COc1cccc(CNC(=O)Nc2ccc3c(c2)N(C)C(=O)c2ccccc2S3)c1,-6,-22%,·,·,·
O=C(NCCCN1CCCC1=O)c1ccc(OC(F)(F)F)cc1,1,2%,10,-3%,0%
CCOC(=O)C1(CCOc2ccccc2)CCN(Cc2ccccc2O)CC1,-14,6%,0,-30%,·
N/C(Cc1cccc2ccccc12)=N\OC(=O)c1cccs1,-3,-1%,-76*,0%,0%
CCOC(=O)Cc1csc(NC(=O)c2cc3c(s2)CCCC3)n1,-23,5%,-11,-12%,0%
O=C(CN1CCN(Cc2ccccc2Cl)C1=O)NCc1ccccc1Cl,2,-6%,·,·,·
CCCCCn1c(=O)[nH]c2cc(C(=O)N3CCN(c4cccc(C(F)(F)F)c4)CC3)ccc2c1=O,2,0%,·,·,·
CC1(C(=O)NCCC(F)(F)F)Cc2c(-c3cccc(C(F)(F)F)c3)ccnc2O1 (configuration not stated),3,·,6,·,·
CC(O)(c1cccc(F)c1)c1nc(-c2ccccc2)cs1 (configuration not stated),-12,·,-89*,·,·
CC(C)n1cc(/C=N/NC(=O)COc2cccc3cccnc23)c2ccccc21,34*,7%,16,-31%,0%
O=C(O)CCn1cc(/C=C2/NC(=S)N(c3ccccc3)C2=O)c(-c2ccccc2)n1,-7,0%,0,20µM*,-1%
O=C1CS/C(=N\N=C\c2ccco2)N1c1ccccc1,0,-12%,2,5%,0%
CC(=O)c1ccc(S(=O)(=O)N2CCN(CCOc3ccc(Br)cc3)CC2)cc1,49*,-2%,-22,-13%,0%
O=C(NCCc1ccccc1)c1cc(S(=O)(=O)N2CCOCC2)ccc1F,2,14%,23,9%,1%
CCCCCCCCn1c(=O)c(C(=O)OC)c(N)c2ccccc21,38*,1%,31,-4%,0%
